The values below come from PubChem BioAssay (NCATS).

Structures are written as SMILES. Results filed as inconclusive are left out. Unmarked numbers belong to inactive results. Active and inactive are the calls of the source. Calls follow the shape of the dose curve; as a rule, active = well fitted inhibition curve with a large enough effect; inconclusive = small, poorly fitted or top-dose-only effect; inactive = no such curve, though single readings can be large or run the other way.
Potency is read from the fitted curve at half-maximal effect.

A short description of this assay: BET inhibitor-based combinations targeting novel dependencies in MECOM-rearranged (r) AML: HNT-34 cell line (AID 2202234). Also: nearly all actives have a fitted effect of over 35% in size.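 As to viability (% of control): plate controls were vehicle wells for no effect and cell-free wells for full effect.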 The conditions noted are these: HNT-34 AML viability, CellTiter-Glo luminescence, 48 h; series mostly up to 46 µM; viability (% of control): at the top concentration. From the text:
Ecotropic viral insertion site 1 (EVI1) is located on chromosome 3q26.2 as part of the MECOM (MDS and EVI1 complex) locus. Under normal hematopoiesis, EVI1 is a regulator of hematopoietic stem cell maintenance and self-renewal and EVI1 levels decrease as the cells differentiate. In approximately 5-10% of de novo acute myeloid leukemia (AML) EVI1 is aberrantly expressed, including Chromosomal inv(3)(q21;q26.2) or t(3;3)(q21;q26.2) alterations (MECOM-r) that account for about 50% of AML with EVI1 overexpression 31. AMLs with high levels of EVI1 have a poor prognosis and an overall survival time averaging between 10-14 months. EVI1 overexpression confers resistance in leukemia cells, highlighting the need to develop new targeted therapies for EVI1 overexpressing AMLs. Here, we performed an unbiased chemical drug screening by evaluating the single agent activity of a collection of 2,480 oncology-focused, approved and investigational drugs (NCATS Mechanism Interrogation Plates, MIPE v5.0) against a panel of seven AML cell lines. These included four MECOM-r cell-lines (AML-191, AML-194, UCSD-AML1 and HNT-34) and three non-MECOM-r AMLs (MV4-11, OCI-AML3 and SET-2). Exploiting the mechanistic redundancy built in the library, we identified target-level sensitivities in MECOM-r AML cells and relative activity as compared to other AML subtypes.
A collection of 2480 mechanistically annotated dugs (MIPE v5.0) was used to screen four 3q26.2 rearranged AML cell lines and three non-3q26.2 rearranged AML cell lines. This library purposely exploits redundancy by including multiple inhibitors of key onco-targets, while simultaneously encompassing mechanistic diversity, targeting more than 800 distinct mechanisms of action. Briefly, cells were seeded in 5 uL of growth media using a Multidrop Combi dispenser into 1536 well white polystyrene tissue culture treated plates (Corning) at a density of 500cells/well. For each cell-line, for each of the 2480 drugs in MIPE v5.0 library, an 11-point dose curve was generated via a 1536 pin-tool. Plates were incubated for 48 hr at standard incubator conditions, covered by a stainless steel gasketed lid to prevent evaporation. Cell viability was determined by luminescence based, Cell Titer Glo assay (Promega). In detail, 3 uL of Cell Titer Glo were added to each well and plates were incubated at room temperature for 15 min with a stainless-steel lid in place. Luminescence readings were taken using a Viewlux (PerkinElmer) with a 2 s exposure time per plate. Compound dose-response curves were normalized to DMSO and empty well controls on each plate. Quantitative drug activity data from dose-response curves was determined utilizing area Under the Curve (AUC) and Z-transformed AUC (Z-AUC, a mean-centering transformation applied to each individual cell-line screened).
(In general: Cellular ATP, detected with luciferase, serves as a proxy for viable cell number.)
On to `COc1ccc(S(=O)(=O)NCc2ccc(C(=O)NCCc3ccc(Cl)cn3)cc2)cc1`, for which the “viability (% of control)” value is 85%.
For the compound `CC1(C)OC2=C(C(=O)c3ccccc3C2=O)[C@H](NCc2ccccc2)[C@@H]1O`, the Potency is 7.42 µM (active).
Consider `C[C@@H]1Cc2c([nH]c3ccccc23)[C@@H](c2c(F)cc(/C=C/C(=O)O)cc2F)N1CC(C)(C)F`, for which the “viability (% of control)” value was 90.3%.
Take `COc1ccc(-c2ccc3ncc4c(c3c2)n(-c2ccc(N3CCNCC3)c(C(F)(F)F)c2)c(=O)n4C)cn1`: the Potency was 0.118 µM (active).
Same read-out and setting: next, `Nc1ccc(C(=O)c2cc3c(ccc4ccccc43)[nH]2)cc1`: 2.41 µM (active).
For `NC(CC1c2ccccc2Oc2ccccc21)(C(=O)O)C1CC1C(=O)O` (stereo not given), the “viability (% of control)” value was 108%.
Take `O=C(Nc1nccs1)C(c1cc(F)ccc1O)N1Cc2ccccc2C1=O` (stereo not given): the Potency is 16.6 µM (active).
Turning to `COc1ccc2[nH]c(C(=O)N3CCC(CC(C)(C)O)CC3)cc2c1`, the “viability (% of control)” value was 96.9%.
Same read-out and setting: with `CCC(=O)NS(=O)(=O)c1ccc(-c2c(-c3ccccc3)noc2C)cc1` the figure was 111%; with `CC(=O)OCC(=O)[C@@]12OC(C)(C)O[C@@H]1C[C@H]1[C@@H]3C[C@H](F)C4=CC(=O)C=C[C@]4(C)[C@@]3(F)[C@@H](O)C[C@@]12C`, 96%.
Still for that read-out and setting: with `Cc1c(F)ccc(C(=O)Nc2cc([N+](=O)[O-])ccc2N2CCN(C)CC2)c1Cl` the figure was 67.9%; with `C[C@]12CC[C@H](O)CC1=CC[C@@H]1[C@@H]2CC[C@]2(C)C(c3cccnc3)=CC[C@@H]12`, 102% [at 15.6 µM].
`CN[C@@H]1[C@@H](O)[C@@H](O[C@@H]2[C@@H](O)[C@H](O[C@H]3O[C@H](CN)[C@@H](O)[C@H](O)[C@H]3O)[C@@H](N)C[C@H]2NC(=O)C(O)CN)OC[C@]1(C)O` (stereo not given in full): the “viability (% of control)” value is 107%.
On the same count and under the same terms, with `N#Cc1c(N(CC(=O)O)CC(=O)O)sc(C(=O)O)c1CC(=O)O` the figure was 102%; with `C=C1CCC[C@]2(C)C=C3OC(=O)C(C)=C3C[C@@H]12`, 106%.
With `C[C@@H](Oc1cc(C(=O)Nc2ccc(C(=O)N3CCN(C)CC3)cc2)nnc1N)c1c(Cl)ccc(F)c1Cl`, the Potency was 1.18 µM (active).
The same measure, in the same setting: with `Cc1cc2cc(Oc3ccnc(Nc4cccc(CS(=O)(=O)NCCN(C)C)c4)n3)ccc2[nH]1` the figure was 13.2 µM (active).
Turning to `CN[C@@H](C)C(=O)N[C@H](C(=O)N1CCC[C@H]1C(=O)Nc1snnc1-c1ccccc1)C1CCCCC1`, the “viability (% of control)” value was 53.8%.
Take `CC(C)(O)C1CCC(Nc2ccc3ncc(-c4cccc(C(F)(F)F)c4)n3n2)CC1` (stereo not given): the Potency is 6.61 µM (active).
Still for that read-out and setting: with `c1ccc2c(-c3cnn4cc(-c5ccc(OCCN6CCOCC6)cc5)cnc34)ccnc2c1` the figure was 8.11 µM (active); with `C=CC(=O)Nc1cccc(Oc2nc(Nc3ccc(N4CCN(C)CC4)c(F)c3)nc3[nH]ccc23)c1`, 1.32 µM (active).
The same measure, in the same setting: with `O=C(CCCCCCC(=O)N/N=C/c1ccc(N(c2ccccc2)c2ccccc2)cc1)NO` the figure was 4.68 µM (active).
On the same count and under the same terms, with `CN1C/C=C/CCOc2cccc(c2)-c2ccnc(n2)Nc2cccc(c2)C1` the figure was 0.417 µM (active).
On to `C[C@H](Nc1nc(N[C@H](C)C(F)(F)F)nc(-c2cccc(Cl)n2)n1)C(F)(F)F`, for which the “viability (% of control)” value was 98.1%.
For `O=C(O)/C=C/c1ccc(Cn2ccnc2)cc1`, the “viability (% of control)” value is 100%.
Consider `Cc1ccc(NC(=O)c2ccc(CN3CC[C@H](N(C)C)C3)c(C(F)(F)F)c2)cc1Nc1nccc(-c2cncnc2)n1`, for which the Potency was 0.0407 µM (active).
The same measure, in the same setting: with `C[C@@H]1COCCN1c1cc(C2(S(C)(=N)=O)CC2)nc(-c2ccnc3[nH]ccc23)n1` (stereo not given in full) the figure was 4.68 µM (active).
For `C[C@H]1[C@H](C)CC[C@]2(C(=O)O)CC[C@]3(C)C(=CC[C@@H]4[C@@]5(C)C[C@@H](O)[C@H](O)[C@@](C)(CO)[C@@H]5CC[C@]43C)[C@H]12`, the “viability (% of control)” value was 93.4%.
With `Cc1cc(CN2CCN(c3c(Br)cnc4nc(-c5ccc(N6CCN(C)CC6)cc5)[nH]c34)CC2)no1`, the Potency is 1.48 µM (active).
The same measure, in the same setting: next, `O=C(c1ccc(Nc2nc(C3CC3)cn3c(-c4cn[nH]c4)cnc23)c(F)c1)N1CCOCC1`: 5.25 µM (active).
Consider `N#Cc1ccc(C(c2ccc(C#N)cc2)n2cncn2)cc1`, for which the “viability (% of control)” value is 82.5%.
As to `C=C1C(=O)O[C@H]2C[C@H](C)C(/C=C/C(C)=O)=CC[C@H]12`, the Potency is 3.32 µM (active).
Same read-out and setting: with `Cn1nccc1Nc1nccc(-c2cc3c(s2)C(C)(C)N(CCN2CCOCC2)C3=O)n1` the figure was 6.61 µM (active).
Turning to `CN1C(N)=N[C@](C)(c2cc(NC(=O)c3ccc(F)cn3)ccc2F)CS1(=O)=O`, the “viability (% of control)” value was 98.9%.
On the same count and under the same terms, with `CCCc1nc(C)c2c(=O)[nH]c(-c3cc(S(=O)(=O)N4CCN(CC)CC4)ccc3OCC)nn12` the figure was 98.3%; with `CC(C)[C@H]1C(=O)N[C@@H](CCCN=C(N)N)C(=O)NCC(=O)N[C@@H](CC(=O)O)C(=O)N[C@H](Cc2ccccc2)C(=O)N1C`, 107% [at 15.6 µM].
In the case of `CC(=O)NCC(=O)N1[C@@H]2CC[C@H]1c1ccc(Nc3ncc(C(F)(F)F)c(NC4CCC4)n3)cc12`, the Potency is 0.662 µM (active).
Same read-out and setting: next, `CCCCCCCOc1ccc(CCC(N)(CO)CO)cc1C(F)(F)F`: 14.8 µM (active).
Still for that read-out and setting: with `CCN(CC)CCNC(=O)c1c(C)[nH]c(/C=C2/C(=O)Nc3ccc(-c4csc(-c5ccccc5)n4)cc32)c1C` the figure was 26.3 µM (active).
For the compound `CN(C)CCCN=c1c2ccccc2n(C)c2[nH]c(=O)n(C)c(=O)c12`, the Potency was 23.5 µM (active).
